# Screening data (PubChem)
# Compounds with a hit are over-represented: about 11% of the library has one in this group of screens.
# IMPase cell inh: membrane-permeable compound that blocks inositol monophosphatase; CHO-M1 cells, IP1 accumulation, HTRF TR-FRET ratio; inhibition (IP1 accumulation), % at 46.1 µM; 120,000 tested, under 10 active; AID 901; active = well fitted curve in the direction sought with a large enough effect in the signal ratio, not every such curve was filed as active; inconclusive = small, poorly fitted or top-dose-only effect, or a change in a side signal; inactive = no such curve, though single readings can be large or run the other way; the % refers to the signal ratio;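 also: cells stimulated with carbachol in lithium chloride buffer; higher means more IMPase inhibition seen as more IP1 and lower FRET ratio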
# Target sequence (P97697 whole entry, looked up): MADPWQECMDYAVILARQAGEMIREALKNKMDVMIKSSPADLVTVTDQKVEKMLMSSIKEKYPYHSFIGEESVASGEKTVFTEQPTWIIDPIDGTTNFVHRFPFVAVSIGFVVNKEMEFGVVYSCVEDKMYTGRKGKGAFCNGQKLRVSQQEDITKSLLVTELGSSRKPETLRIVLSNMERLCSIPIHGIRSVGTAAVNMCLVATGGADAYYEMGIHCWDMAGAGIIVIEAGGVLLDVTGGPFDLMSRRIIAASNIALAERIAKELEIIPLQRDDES
#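 CHO-M1 cells (CHO stably expressing M1 receptor), compound up to 46 uM final, stimulated with carbachol (50 uM as added) in buffer with 50mM LiCl, pH 7.4, 30 min at 37C. Cytosolic IP1 read by TR-FRET; AC50 from Hill fits.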
# ALDH1A1 inh: inhibitors of human aldehyde dehydrogenase 1A1 | P00352 | Purified ALDH1A1, NADH fluorescence, propionaldehyde substrate | Potency, µM (highest dose often 75.3 µM), usual class: inhibitors | 220,000 tested, 7.3% active | AID 1030
# HPGD block: HPGD (human) dehydrogenase inhibition | P15428 | purified HPGD, NADH fluorescence kinetic, PGE2 substrate | Potency, µM, hits mostly inhibitors | 150,000 tested, 4.3% active
# Target sequence (P15428 whole entry, looked up): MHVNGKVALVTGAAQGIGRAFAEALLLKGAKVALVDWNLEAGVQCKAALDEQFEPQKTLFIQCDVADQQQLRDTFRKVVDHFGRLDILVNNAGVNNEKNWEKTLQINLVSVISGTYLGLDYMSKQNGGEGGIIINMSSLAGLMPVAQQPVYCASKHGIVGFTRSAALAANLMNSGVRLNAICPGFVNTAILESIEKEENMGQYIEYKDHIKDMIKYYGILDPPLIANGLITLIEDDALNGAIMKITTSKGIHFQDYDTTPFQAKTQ
#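 20 nM HPGD preincubated 15 min at room temperature with compound in 50 mM Tris-HCl pH 8, 0.01% Tween 20. Started with 1 mM NAD+ and 30 uM prostaglandin E2; NADH fluorescence (360/450 nm) read 5 times over 30-s intervals, last minus first.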
# PNC assembly inh: perinucleolar compartment assembly inhibition | PC3M PTB-GFP, PNC prevalence imaging, 16 h; active compounds read low | activity change (PNC), negative = inhibition, % at 10 µM | 140,000 tested, 3.1% active;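 active = readout at or below -70, meaning at least 70% loss of cells showing the perinucleolar compartment, a nuclear body marking cancer cells; inconclusive = readout between -30 and a set limit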
#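 PC3M cells stably expressing PTB-GFP, 750–1000 cells/well, treated 16 h at 37 °C with compound (23 nl of library stock), in duplicate. After paraformaldehyde fixation and Hoechst stain, imaged at 20x; PNC prevalence scored by image analysis.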
# IMPase Li inh: cell-permeable IMPase inhibitors with lithium potentiation. CHO-M1 cells, IP1 TR-FRET (IP-One), carbachol + lithium. Potency, µM (series often up to 59.4 µM), hits mostly inhibitors. 210,000 tested, 0.35% active; active = well fitted inhibition curve with a large enough effect; inconclusive = small, poorly fitted or top-dose-only effect; inactive = no such curve, though single readings can be large or run the other way;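 also: IP1 builds up when IMPase is blocked and the TR-FRET signal falls; nearly all actives have a fitted effect of over 50% in size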
#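 CHO cells stably expressing M1 receptor (2000/well, cultured 16–30 h) treated 30 min at 37C with compound plus low lithium. Cytosolic IP1 by TR-FRET (665/620 ratio and 620 channel) after 10 min lysis; AC50 by Hill fit.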
# Hits are given with their value; i = inactive; ? = inconclusive; nt = no result shown; ! = not confirmed by another sample; [ ] = dose if it differs, or a comment. Unless noted, calls follow the shape of the dose curve; as a rule, active = well fitted inhibition curve with a large enough effect (not every such curve was filed as active); inconclusive = small, poorly fitted or top-dose-only effect, or another doubt; inactive = no such curve, though single readings can be large or run the other way.
SMILES,IMPase cell inh,ALDH1A1 inh,HPGD block,PNC assembly inh,IMPase Li inh
CC(=O)Nc1ccc(NC(=O)CN2CCN(c3cccc(C(F)(F)F)c3)CC2)cc1,i,i,i,?,i
CCCCOC(=O)CSc1nc(N)c(C#N)c(-c2ccc(OC)cc2)c1C#N,i,?,i,i,i
CC(=O)OC/C=C(C)/C=C/C=C(C)/C=C/C1=C(C)CCCC1(C)C,nt,22µM!,i,nt,i
COc1cc2c(cc1OC)-c1cc3cc(OC)c(OC)cc3c(=O)n1CC2,nt,?,?,nt,i
COc1ccc(NC(=O)COC(=O)c2ccc([N+](=O)[O-])o2)cc1Cl,nt,22µM,nt,nt,i
CCOC(=O)C1CCCN(CC(=O)Nc2cccc(C(C)=O)c2)C1 (configuration not stated),nt,10µM,nt,nt,i
CCOC(=O)CSC1=C(C#N)C(c2ccc(F)cc2)C(C(C)=O)=C(C)N1 (configuration not stated),i,22µM,i,i,i
O=C1CC(N(O)C2CC(=O)N(Cc3ccccc3)C2=O)C(=O)N1Cc1ccccc1 (configuration not stated),i,7.08µM,31.6µM,i,i
CC1(NC(=S)N(CCO)CCO)CCS(=O)(=O)C1 (configuration not stated),nt,i,i,?,i
CCNc1ncc2nc(-c3ccc(OC)cc3)c(=O)n(CCc3ccccc3)c2n1,nt,?,nt,nt,11.2µM
O=C(O)CC12C[C@H]3C[C@@H](C1)CC(n1ncc(N4CCN(c5ccccc5)CC4)c(Cl)c1=O)(C3)C2,i,7.9µM,i,i,i
CN(C)S(=O)(=O)N1CCN(C(=O)c2cccs2)CC1,i,i,i,?,i
Cn1cc(-c2nc3cnc(Oc4cccc(Cl)c4)nc3n(C3CC3)c2=O)c2ccccc21,nt,i,nt,nt,i
O=[N+]([O-])c1ccc(Nc2nc(NC3CCCCC3)nc(N3CCCC3)n2)cc1,nt,13µM,nt,nt,i
Cc1ccc(-n2c(SCCC(C)C)nc3sc4c(c3c2=O)CC(C)(C)OC4)cc1,i,nt,nt,nt,nt
Cc1ccc(NC(=O)Cn2nnc(-c3ccccc3-n3cnnn3)n2)c(C)c1,nt,i,nt,nt,i
COc1ccc(Br)cc1/C=c1\sc2nc(-c3ccco3)nn2c1=O,i,28µM,14µM,i,i
Cc1ccc(N(CC(=O)NCCSCc2ccco2)S(=O)(=O)c2ccc(F)cc2)cc1,nt,20µM,nt,nt,i
Cc1ccccc1OCC(=O)Nc1ccc(-c2nc3cc(Cl)cc(Cl)c3o2)cc1,i,nt,nt,nt,nt
COc1ccc(N(CC(=O)Nc2c(C)cccc2C)S(=O)(=O)c2ccccc2[N+](=O)[O-])c(OC)c1,nt,i,nt,nt,i
O=C(/C=C/c1ccc(Br)o1)OCc1ccccc1,i,?,i,i,i
Cc1ccc(Cl)c2c1NC(=O)C2(O)CC(=O)c1ccc(Br)cc1 (configuration not stated),i,?,i,i,i
CCCOc1cc(C)c(S(=O)(=O)N2CCOCC2)cc1C,nt,i,i,?,i
CN(C)CCOc1ncnc2c1oc1ccccc12,i,i,i,-112,i
CC(C)CCCC(C)C1CCC2C3CC[C@H]4CC(=O)CC[C@@]4(C)C3CC[C@@]12C (some centres not stated),nt,i,i,nt,i
SMILES,IMPase cell inh,ALDH1A1 inh,HPGD block,PNC assembly inh,IMPase Li inh
CC(=O)OCC(=O)[C@@]1(O)CC[C@@H]2[C@H]3CCC4=CC(=O)CC[C@]4(C)[C@]3(F)[C@@H](O)C[C@@]21C,i,i,i,nt,i
CC(=O)Nc1ccccc1OCC(=O)NCCc1ccc(Cl)cc1Cl,i,i,nt,?,nt
COc1cccc(OCc2nnc(SCC(=O)N3c4ccccc4Sc4ccc(Cl)cc43)o2)c1,nt,10µM,i,i,i
O=C(CSc1nnnn1-c1ccccc1)NC1CCCc2ccccc21 (configuration not stated),i,10µM,nt,i,nt
CCOC(=O)c1cccc(NC(=O)CSc2nc3ccccc3c(=O)n2CC)c1,i,i,i,-93.6,i
CCOC(=O)C1CCCN(CC(=O)Nc2cc(C)cc(C)c2)C1 (configuration not stated),nt,i,nt,nt,i
CCOc1ccc(N(CC(=O)Nc2ccc(OC)cc2)S(C)(=O)=O)cc1,i,17.8µM,i,i,i
Cc1ccc(C(=O)OCC(=O)NCc2cccs2)cc1,i,i,?,i,i
O=C1S/C(=C/c2ccc(N3CCOCC3)o2)C(=O)N1Cc1c(F)cccc1Cl,i,0.126µM,i,i,i
N#Cc1cccc(NC(=O)N2CC[C@@]3(CCCN(C(=O)c4cccc(F)c4)C3)C2)c1,nt,i,i,nt,i
CCc1ccc(C(=O)CSc2n[nH]c(-c3ccncc3)n2)cc1,i,?,11µM,i,i
Cc1ccc(NC(=O)/C=C/C(=O)O)c([N+](=O)[O-])c1,i,18µM,i,i,i
Cc1ccc(/C=C2\C(=O)Nc3ccccc32)o1,i,7.9µM,i,i,i
Cn1c(N)c(C(=O)COC(=O)c2ccc(Cl)c(S(=O)(=O)N3CCCCC3)c2)c(=O)n(C)c1=O,nt,i,16µM,i,i
COc1cccc2c3c(c(=O)[nH]c12)CCC(C)(C)O3,i,i,15.8µM,i,i
CCC1=C2CC[C@H]3C(=O)N(CC)C(=O)[C@H]3[C@H]2[C@@]2(C)C(=O)N(CC(=O)OC)C(=O)N2C1=O,nt,18µM,i,nt,i
O=C(CSc1ncn[nH]1)Nc1ccccc1-c1ccccc1,i,?,i,i,i
COc1ccc(-c2cc(C(=O)O)no2)cc1,nt,0.447µM,14.1µM,nt,i
CCCCn1c(SCc2ccc(Cl)cc2)nc2c1c(=O)[nH]c(=O)n2C,i,28µM,?,i,i
CCN1CCN(C(=S)NC(C)c2ccccc2)CC1 (configuration not stated),nt,19µM,i,i,i
CC1=C(C#N)C(c2cccnc2)C2=C(N1)c1ccccc1C2=O (configuration not stated),nt,i,nt,nt,i
CCN(CC)C(=O)C1CCCN(c2ccc([N+](=O)[O-])cc2/C=N/NC(=O)c2cccc(O)c2)C1 (configuration not stated),i,28.2µM,i,i,i
O=C(CN1CC(c2ccccc2)CC1=O)N/N=C/c1cc(Br)ccc1O (configuration not stated),i,25.1µM,?,i,i
S=c1nc(-c2ccco2)[nH][nH]1,i,25µM,22µM,i,i
CCc1cccc(CC)c1NC(=O)COC(=O)c1cccc(S(=O)(=O)N2CCc3ccccc3C2)c1,nt,i,i,-89.6,i
SMILES,IMPase cell inh,ALDH1A1 inh,HPGD block,PNC assembly inh,IMPase Li inh
CCCCC(=O)Nc1sc2c(c1-c1nc3ccccc3s1)CCN(C(C)=O)C2,i,25µM,i,i,i
Cc1ccc2c(C(=O)CN3CCCCC3CCO)c(C)[nH]c2c1 (configuration not stated),i,?,i,i,i
C[N+]1(C)CCC(=C2c3ccccc3CC(=O)c3sccc32)CC1,i,7.1µM,?,i,i
CC(=O)OCCN(C)c1cc(SC(C)C)c2nonc2c1[N+](=O)[O-],nt,?,nt,nt,i
O=C(CN1CCN(Cc2ccccc2)CC1)N/N=C\C=C/c1ccco1,i,?,i,i,i
O=C(C(Cc1ccccc1)n1cccc1)N1CCN(c2cccc(Cl)c2)CC1 (configuration not stated),i,i,i,i,i
Cc1ccc(-c2cnn(-c3cccc([N+](=O)[O-])c3)c2N)cc1,i,?,35µM,-87,i
CC(=O)c1ccccc1NCC(=O)Nc1ccc(C)cc1,nt,13µM,nt,nt,i
CCCCc1nc2ccn(CC(=O)N(C)C)c(=O)c2n1Cc1ccc(-c2ccccc2-c2nn[nH]n2)cc1,nt,i,i,nt,i
